Bioassay records (PubChem)
dFosB act-1 = activators of delta FosB homodimer, primary screen, biochemical, fluorescence polarization, TAMRA-CDK5 oligo, single point; Protein FosB (Mus musculus), P13346; purified delta FosB; percent of positive-control signal above neutral wells; activation, % at 25 µM; hit rate 0.99% among 340,000;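 active = mean activation above about 17%, with every replicate also reaching it, limit read from the data, passing the limit was not always enough; inconclusive = only one of the two conditions met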
Target sequence (P13346 whole entry, looked up): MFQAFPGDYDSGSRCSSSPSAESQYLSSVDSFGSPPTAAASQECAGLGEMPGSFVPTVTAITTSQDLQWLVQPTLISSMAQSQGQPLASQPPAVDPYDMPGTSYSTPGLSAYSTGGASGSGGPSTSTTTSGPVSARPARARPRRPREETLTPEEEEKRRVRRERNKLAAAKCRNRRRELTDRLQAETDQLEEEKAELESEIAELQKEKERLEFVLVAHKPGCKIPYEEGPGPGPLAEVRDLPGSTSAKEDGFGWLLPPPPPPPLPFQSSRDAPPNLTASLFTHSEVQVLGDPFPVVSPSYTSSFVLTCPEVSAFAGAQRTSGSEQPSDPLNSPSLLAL
UBC13 polyUb = UBC13 polyubiquitin chain formation inhibitors, primary screen, biochemical, TR-FRET, uHTS | hit rate 0.47% among 330,000 | Ubiquitin-conjugating enzyme E2 N (Homo sapiens), P61088 | inhibition, % at 20 µM; in the data active = inhibition above about 45%, passing the limit was not always enough; inconclusive = no clear call, values can overlap the other calls
Target sequence (P61088 whole entry, looked up): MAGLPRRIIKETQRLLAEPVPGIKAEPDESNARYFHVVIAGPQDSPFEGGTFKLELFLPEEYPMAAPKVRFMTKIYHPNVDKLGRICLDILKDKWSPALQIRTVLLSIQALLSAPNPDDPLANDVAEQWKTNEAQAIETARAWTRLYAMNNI
NALP1 inh = NALP1 inflammasome inhibitors in reconstituted yeast, colorimetric, S. cerevisiae, triplicate retest; S. cerevisiae NALP1/ASC/caspase-1 growth, X-gal OD620, 72 h; inhibition, % at 10 µM; hit rate 0.61% among 280,000; in the data active = inhibition mostly above about 24%, no sharp cut-off; inactive = mostly below about 32%
CR mimetic SO = reduction of superoxide in aged yeast, primary screen, HTS; AID 2690, 2010; superoxide response (% of plate mean), % at 10 µM; S. cerevisiae aged cells, superoxide DHE fluorescence; hits give low values; hit rate 0.18% among 330,000;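 active = superoxide response under a set limit, about three screen SD below normal, cut at about 65% in these data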;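 also: yeast aged for seven days with compound at 30 °C before DHE staining; 100% = average MFI of all compound-treated wells on the plate with controls excluded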
GRIN3A LBD mod = binders of NR3A ligand-binding domain, primary screen, biophysical, differential scanning fluorimetry, uHTS; NR3A LBD differential scanning fluorimetry, Tm shift; 0% = protein alone, 100% = glycine-bound protein; Tm shift relative to glycine control, % at 25 µM; hit rate 2.5% among 340,000; AID 1259313, 2017; Glutamate receptor ionotropic, NMDA 3A (GRIN3A) ligand-binding domain;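 active = melting temperature shift of at least 10% of the positive control shift, at one fixed dose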
dFosB act-2 = activators of mouse delta FosB DNA binding, confirmation, biochemical, fluorescence polarization, TAMRA-CDK5 oligo, cherry-picked samples | activation, % at 24.9 µM | shares compounds with dFosB act-1 | AID 588690, 2011 | purified delta FosB; normalised: neutral wells 0, positive control 100 | 2,400 tested, under 10 active;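 active = highest replicate activation at or above 34% and every replicate reaching that threshold; inconclusive = meets only one of the two criteria; inactive = meets neither criterion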;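 also: higher polarization means more probe DNA bound by delta FosB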
The depositor's hits bear a star; i = inactive; ? = inconclusive; · = no result shown. A selection: hits, their analogues and other compounds. The true share with any hit is near 4.3%.

SMILES | dFosB act-1 | UBC13 polyUb | NALP1 inh | CR mimetic SO | GRIN3A LBD mod | dFosB act-2
COc1ccc(-c2csc(NC(=S)NC(=O)c3ccc(S(=O)(=O)N(C)C)cc3)n2)cc1OC | 28.6* | -15.6 | 18.7 | 108.2 | -14.3 | -0.3
Cc1c(N2C(=O)/C(=C\c3ccccc3O)SC2=S)c(=O)n(-c2ccccc2)n1C | -11.1 | -13.6 | 23.7 | 100.1 | 0.1 | ·
COc1cccc(Oc2ccc(C(F)(F)F)cc2NC(=O)CN2C(=O)NC3(CCCC3)C2=O)c1 | 45.5* | -14.1 | · | 103.8 | 6.7 | -1.7
CC(C)(C)OC(=O)N1CCC(C(=O)NCC2CCCO2)CC1 (configuration not stated) | -0.6 | -3.1 | -65.0 | 100.7 | -0.4 | ·
O=C(N/N=C/C=C\c1ccccc1[N+](=O)[O-])c1cc(-c2ccc3ccccc3c2)n[nH]1 | 24.7* | · | 33.0 | · | 18.1* | 2.5
CC1(C)Cc2c(sc(NC(=O)COc3ccc(Cl)cc3)c2C(N)=O)C(C)(C)N1 | 79.8* | 29.8 | 15.3 | 103.4 | -2.3 | 1.9
CCC(NC(=O)c1cc(COc2ccc(F)cc2Cl)on1)c1ccncc1 (configuration not stated) | -8.5 | -18.5 | 11.3 | · | 0.9 | ·
Cc1ccc(CCNC(=O)C2CCCN(S(=O)(=O)c3cccc4nsnc34)C2)cc1 (configuration not stated) | 46.9* | 3.6 | 0.2 | 109.6 | -0.3 | 3.2
Cc1nnc(NC(=O)c2cc(S(=O)(=O)N3CCCCC3)ccc2Cl)s1 | 1.4 | 5.3 | 1.7 | 101.3 | -1.3 | ·
CC(C)c1ccc2[nH]c3nc(SCC(=O)NC4CC4)nnc3c2c1 | 29.7* | -14.1 | 14.1 | 99.9 | -3.8 | -0.1
Cc1nc(Nc2ccc3c(c2)OCCO3)c2oc3ccccc3c2n1 | -3.7 | 7.6 | 17.4 | 81.8 | -21.9 | ·
CC(OC(=O)C1=COCCO1)C(=O)Nc1ccccc1C#N (configuration not stated) | -7.9 | -14.2 | -5.4 | 96.5 | -1.6 | ·
CS(=O)(=O)c1cccc(C(=O)OCC(=O)NC(=O)Nc2ccccc2F)c1 | 22.4* | 6.6 | · | 84.5 | 2.2 | 3.2
O=C(CSc1nc2nc3c(cc2c(=O)n1-c1ccccc1)CCCC3)Nc1cccc2ccccc12 | -2.9 | -11.6 | 26.4 | 102.9 | -1.9 | ·
COc1cc(/C=N/Nc2nc(Nc3ccccc3)nc(N3CCOCC3)n2)ccc1OC(=O)c1ccco1 | 53.8* | -1.8 | -0.3 | 94.2 | 2.4 | 2.8
Cc1ccc(NC(=O)c2sc3ncn(CC(=O)N4CCN(c5ccccn5)CC4)c(=O)c3c2C)cc1Cl | 35.1* | 25.9 | 1.1 | 114.1 | 13.9* | 1.2
CC(=O)Nc1ccc(NC(=O)CCCCCN2C(=O)c3ccccc3C2=O)cc1 | 24.6* | 9.0 | 8.5 | i | -0.3 | -0.8
CC1(c2ccc3ccccc3c2)NC(=O)N(CC(=O)N2CCN(c3ccccc3O)CC2)C1=O (configuration not stated) | -12.2 | -11.2 | 7.9 | 92.4 | 0.2 | ·
CC(=O)NCc1ccc(S(=O)(=O)N2CCN(S(=O)(=O)c3ccc4ccccc4c3)CC2)cc1 | 48.6* | -1.1 | · | · | 2.1 | 2.9
NS(=O)(=O)c1ccc(NC(=O)c2ccc3c(c2)CCN3S(=O)(=O)c2ccccc2)cc1 | 32.4* | -1.8 | 22.3 | 110.9 | 2.8 | 1.0
COc1cc(NC(=O)c2cc([N+](=O)[O-])ccc2NC(=O)CNCc2ccccn2)cc(OC)c1 | 35.5* | -9.7 | -6.7 | 100.1 | -4.4 | -1.3
NS(=O)(=O)c1ccc(NC(=O)c2cccc(N3C(=O)c4ccccc4C3=O)c2)cc1 | 111.3* | 1.5 | 13.1 | 103.5 | -0.9 | 5.4
CCOC(=O)/C=C/C(=O)Nc1ccc(S(=O)(=O)Nc2c(C)cc(C)cc2C)cc1 | 19.9* | 4.1 | 20.3 | 101.0 | 7.9 | 6.2
O=C(NNC(=O)c1sc2ccccc2c1Cl)Nc1ccc(Cl)cc1 | 18.9* | -13.7 | -4.8 | 95.9 | 6.2 | 1.1
COc1cccc(CN2CC(C(=O)NCCOc3cccnc3)CCC2=O)c1 (configuration not stated) | 0.8 | 3.9 | 12.5 | 101.7 | -4.9 | ·
SMILES | dFosB act-1 | UBC13 polyUb | NALP1 inh | CR mimetic SO | GRIN3A LBD mod | dFosB act-2
O=C(NNC(=O)c1cc(Br)c(Br)s1)c1csc(N2CCOCC2)n1 | 44.4* | 2.6 | · | 94.0 | 1.0 | 1.2
COc1cccc(-c2cc(C(=O)Nc3cnn(Cc4ccccc4C)c3)no2)c1 | 43.1* | 24.4 | 18.2 | 94.4 | -7.2 | 0.7
Cc1cccc(-n2ncc3c2CCCC3NC(=O)C2CCOCC2)c1C (configuration not stated) | -2.8 | -2.6 | 1.7 | 109.4 | 0.7 | ·
CCNC(=S)Nc1ccc(Oc2ccccc2)cc1 | 1.8 | 2.4 | · | 79.0 | -2.5 | ·
O=C(Nc1ccc(Br)c(C(F)(F)F)c1)c1ccccc1 | -8.7 | 10.4 | 41.6 | 96.9 | 7.6 | ·
CCCN(CCC)CCCNC(=O)C1CCC(CNS(=O)(=O)c2cccc3nsnc23)CC1 (configuration not stated) | -1.3 | 1.2 | 28.0 | 95.9 | 2.6 | ·
CCN(CC)S(=O)(=O)c1ccc(Cl)c(NC(=O)c2cc(Cl)cc(Cl)c2)c1 | 53.5* | -0.9 | 33.5 | 98.7 | -1.1 | 0.0
NS(=O)(=O)c1ccc(CCNC(=O)c2ccccc2Cc2ccccc2)cc1 | -7.2 | -3.3 | -4.7 | 109.0 | -0.4 | ·
CCOc1ccccc1NC(=S)NCCc1ccccc1 | -8.9 | -8.8 | 4.0 | 120.3 | -0.3 | ·
N#Cc1ccc(-c2ccc(OCC(=O)NCC(=O)Nc3ccc(F)c(F)c3F)cc2)cc1 | 41.8* | 16.8 | 21.8 | 105.5 | 7.1 | 6.7
CC(=O)c1cc2c(cc1N/C(=N/S(=O)(=O)c1ccc(Br)cc1)c1ccccc1)OCO2 | 62.4* | 12.2 | -14.8 | 95.1 | -2.0 | -1.3
CNc1c(NS(=O)(=O)c2ccc(Br)cc2)c(=O)oc2ccccc12 | 98.7* | 1.6 | 12.7 | 103.7 | 0.0 | -0.2
CCOc1ccccc1NC(=O)Cn1nnc(C(=O)NCCc2ccc(OCC)c(OCC)c2)c1N | 7.8 | -8.9 | 16.7 | 84.5 | 0.0 | ·
O=C(CN1CCCC1)Nc1ccc(S(=O)(=O)N2CCCCC2)cc1 | -7.7 | -0.2 | 7.6 | 84.8 | -0.2 | ·
COc1ccccc1-n1c(SC)nc2c(sc(=S)n2-c2ccccc2)c1=O | 24.2* | 5.8 | 5.3 | · | 2.2 | 0.8
COc1ccc(NS(=O)(=O)c2cccc(C(=O)NCc3ccccc3CN3CCCC3)c2)cc1 | -8.7 | 11.7 | · | 88.2 | 0.3 | ·
Cc1ccc(NC(=O)Cn2nnc(C(=O)Nc3ccc(C)c(C)c3)c2N)cc1 | 119.5* | -15.4 | 15.2 | 113.2 | -3.9 | -6.2
Cc1cccc(-n2nnnc2SCC(=O)c2cc(C)n(Cc3ccco3)c2C)c1 | 21.4* | 0.0 | -34.4 | 100.5 | -1.9 | 1.3
